High-throughput results deposited in PubChem by several laboratories.
A selection: hits, their analogues and other compounds. The true share with any hit is near 4.2%.
V-ATPase pHluor = yeast V-ATPase proton transport regulation by pHLuorin; S. cerevisiae, pHLuorin cytosolic pH fluorescence; response, % at 10 µM; 0.37% of 350,000 active; AID 504577; in the data active means response mostly above about 7.3%, no sharp cut-off; inactive means mostly below about 5.4%; further: actives read high
tim10-1 inh = inhibits growth of tim10-1 mutant yeast; S. cerevisiae tim10-1 ts strain growth, BacTiter-Glo, 24 h; 2.2% of 330,000 active; inhibition, % at 20 µM;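 active means inhibition of at least 40%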;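 further: mutant grown at 25 °C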
NALP1 yeast inh = NALP1 inhibition. inhibition, % at 10 µM. 0.61% of 280,000 active. S. cerevisiae NALP1/ASC/caspase-1 growth, X-gal OD620, 72 h; in the data active means inhibition mostly above about 24%, no sharp cut-off; inactive means mostly below about 32%
NLRP3 yeast inh = inhibitors of NALP3 inflammasome in yeast. 0.39% of 330,000 active. inhibition, % at 10 µM. AID 2825. Yeast reconstituted NLRP3/ASC/caspase-1, beta-gal luminescence, 24 h;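 active means inhibition of 50% or more; inactive means inhibition below 50%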
tim23-1 inh = growth inhibitors of tim23-1 mutant yeast | S. cerevisiae tim23-1 growth, BacTiter-Glo luminescence, 24 h | AID 463212 | inhibition, % at 20 µM | 1.3% of 330,000 active;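 active means growth inhibition of the mutant yeast at or above 50%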;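 further: temperature-sensitive mutant grown at 25 °C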
TIM10 inh = TIM10 yeast growth inhibition. S. cerevisiae TIM10 strain growth, BacTiter-Glo luminescence, 24 h. inhibition, % at 10 µM. 1.4% of 330,000 active. AID 463195;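 active means inhibition of 40% or more at the single tested concentration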;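 further: wild-type TIM10 isogenic control strain grown at permissive 25 °C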
TIM10 conf = confirmation of TIM10 yeast growth inhibitors. 63% of 4,600 active. inhibition, % at 10 µM. S. cerevisiae tim10 strain growth, BacTiter-Glo luminescence, 24 h. shares compounds with TIM10 inh;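 active means inhibition of yeast growth at or above a set limit in either of two replicates at 10 µM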; further: this counterscreen used the strain with wild-type TIM10
Of the large screens only hits and unclear results are named; the others gave an inactive call (follow-up assays come after a bar, where shown).

Cc1cc(C)cc(Oc2nc(-c3ccccc3)cc(C)c2S(C)(=O)=O)c1	none
Nn1c(SCc2c(F)cccc2F)nnc1-c1ccccn1	none
Cc1ccc(-c2csc(NC(=O)C3=NN(c4ccccc4)C(=O)CC3)n2)cc1	TIM10 inh 40.4 | TIM10 conf 33.2
c1ccc2sc(N3CCCCC3)nc2c1	none (no result: tim10-1 inh, NALP1 yeast inh, NLRP3 yeast inh, tim23-1 inh, TIM10 inh)
Cc1nn(-c2ncc(C(F)(F)F)cc2Cl)c(=O)n1-c1ccccc1F	none
NC(=NC1CCCCC1)c1ccc(Cl)cc1	none
O=C(NC(=S)NCCC1=CCCCC1)c1cccnc1	TIM10 inh 54 | TIM10 conf 48
CCN(C(=O)c1cc2cc3ccc(C)cc3nc2o1)c1ccc(OC)cc1	TIM10 inh 44.4 | TIM10 conf inactive
C/C(=N\OCC(=O)N/N=C/c1ccc(C)cc1O)c1cccs1	TIM10 inh 53 | TIM10 conf inactive
O=C(O)CC(C(=O)Nc1ccc(F)cc1)C1CCCO1 (configuration not stated)	none (no result: NALP1 yeast inh)
O=C(Cn1cnc2c(oc3ccccc32)c1=O)c1ccccc1	TIM10 inh 48.9 | TIM10 conf inactive
CCN(Cc1cccs1)C(=O)CN1C(=O)NC2(CCCc3ccccc32)C1=O (configuration not stated)	none (no result: NALP1 yeast inh)
NC(=O)C1=NOC(CNc2ncc(C(F)(F)F)cc2Cl)C1 (configuration not stated)	none
O=C(N/N=C/c1ccccn1)c1cc(-c2ccc(Cl)cc2)nc2ccccc12	TIM10 inh 47.4 | TIM10 conf 49.7
O=C1/C(=C\c2cccnc2)CCc2ccccc21	TIM10 inh 44 | TIM10 conf 40
COc1cccc(-c2csc(N3CCN(C(=O)NC45CC6CC(CC(C6)C4)C5)CC3)n2)c1	TIM10 inh 41.8 | TIM10 conf inactive
COc1ccc(N(CC(=O)Nc2cc(Cl)ccc2OC)S(=O)(=O)c2c(C)[nH]c(=O)[nH]c2=O)cc1	TIM10 inh 43.7 | TIM10 conf inactive
O=C(COc1ccc(Cl)cc1Cl)NNC(=S)Nc1ccc(F)cc1	TIM10 inh 45 | TIM10 conf 38
COc1ccccc1CNC(=S)NCCc1ccccc1	TIM10 inh 41.2 | TIM10 conf inactive
CSc1ccc(C(=O)C2CCCN(C(=O)c3ccc4c(c3)no[n+]4[O-])C2)cc1 (configuration not stated)	TIM10 inh 46 | TIM10 conf 35
Cc1cccc(CSCCNC(=S)Nc2ccccc2)c1	TIM10 inh 47.5 | TIM10 conf inactive
COC(=O)c1cc(OC)c(OC)cc1N1C(=O)CC(C)(C)CC1=O	none
CC(Sc1ccccn1)C(=O)NC1CCCC1 (configuration not stated)	none (no result: NALP1 yeast inh)
C=CCn1c(=O)/c(=C/c2ccc(F)cc2)s/c1=C(\C#N)c1nnc2n1CCCCC2	TIM10 inh 44 | TIM10 conf 40
CC12CCC(C(=O)NCc3ccc4c(c3)OCO4)(C(=O)C1=O)C2(C)C (configuration not stated)	TIM10 inh 41.3 | TIM10 conf inactive
Cc1nc2ccc(NC(=O)c3cnc(Cl)c(Cl)c3)cc2s1	none
O=C(C1CC1)N1CCc2cc(S(=O)(=O)N3CCOCC3)ccc21	none
CCOc1ccc(N(CC(=O)Nc2cccc(C)c2C)S(=O)(=O)c2c(C)[nH]c(=O)[nH]c2=O)cc1	none (no result: NALP1 yeast inh)
CC1(c2ccccc2)NC(=O)N(CC(=O)NNC(=O)c2cccc(Cl)c2)C1=O (configuration not stated)	none (no result: NALP1 yeast inh)
O=C(NC(=S)Nc1ccccn1)c1cc(-c2ccccc2)nc2ccccc12	TIM10 inh 47.2 | TIM10 conf inactive
CCN(CC)C(=O)C1CCCN(c2ccc([N+](=O)[O-])cc2/C=N/NC(=O)c2ccc([N+](=O)[O-])cc2)C1 (configuration not stated)	none
Cc1ccc(C)c(NC(=O)CN2C(=O)c3ccccc3C2=O)c1	none (no result: NALP1 yeast inh)
NC(=S)NN=C1CCC2(CCCCC2)CC1	none (no result: tim10-1 inh, NALP1 yeast inh, NLRP3 yeast inh, tim23-1 inh, TIM10 inh)
C=CCNC(=S)N/N=C/c1ccc(-c2ccc(OC)cc2)o1	TIM10 inh 42 | TIM10 conf 36
COc1ccc(/C=C2\CCC/C(=C\C=N\N(C)C)C2=O)cc1	none
CC(C)OC(=O)CSc1nnc(-c2cnccn2)n1Cc1ccco1	none
Cc1cc(F)ccc1NCc1cc2c(cc1[N+](=O)[O-])OCO2	TIM10 inh 45.1 | TIM10 conf 40.7
O=C(Nc1nccs1)c1ccc(-c2ccccc2Cl)o1	TIM10 inh 47 | TIM10 conf inactive
COc1ccc(NC(=S)NCCSc2ccc(C)cc2)c(OC)c1	TIM10 inh 46 (no result: NALP1 yeast inh) | TIM10 conf inactive
c1ccc(OCCN2CCN(C(c3ccccc3)c3ccccc3)CC2)cc1	TIM10 inh 42 | TIM10 conf 47
COc1ccc(NC(=O)c2cc3n(n2)C(C(F)(F)F)CC(c2ccc4c(c2)OCO4)N3)cc1OC (configuration not stated)	TIM10 inh 41 | TIM10 conf 35
Cc1ccc(NC(=O)CN2C(=O)c3ccccc3C2=O)c(C)c1	TIM10 inh 97 | TIM10 conf inactive
CC(C)[C@H](NC(=O)c1ccccc1F)C(=O)NC1CCCCC1	none (no result: NALP1 yeast inh)
O=C(Oc1coc(CSc2ncccn2)cc1=O)c1ccco1	none
CCc1cccc(CC)c1NC(=S)NC(C)c1ccccc1 (configuration not stated)	TIM10 inh 52.6 | TIM10 conf 38.8
CC(=O)C1=C(C)Nc2ncnn2C1c1ccccc1F (configuration not stated)	TIM10 inh 96.5 | TIM10 conf inactive
CCOC(=O)COn1c(=O)c(-c2cccs2)[n+]([O-])c2ccccc21	TIM10 inh 42 | TIM10 conf inactive
O=C(COC(=O)c1ccc([N+](=O)[O-])o1)Nc1ccc(Br)cc1F	TIM10 inh 47 (no result: NALP1 yeast inh) | TIM10 conf 50
O=C(c1ccc2nc[nH]c2c1)N1CCN(c2cccc(C(F)(F)F)c2)CC1	none
Cc1ccc(-c2csc3ncnc(NCCN4CCOCC4)c23)cc1	none
C[C@H](NC(=O)C1CCN(S(=O)(=O)c2ccccc2)CC1)C(=O)NC1CC1	none (no result: tim10-1 inh, NALP1 yeast inh, NLRP3 yeast inh, tim23-1 inh, TIM10 inh)
Cc1cnc(C(=O)Nc2ccc(N3CCN(C(=O)OC(C)(C)C)CC3)cc2)cn1	none
COc1ccc(CCNC(=S)NC(=O)c2ccccc2)cc1C	TIM10 inh 44.6 | TIM10 conf 49.9
c1ccc(OCCN2CCNCC2)cc1	none (no result: tim10-1 inh, NALP1 yeast inh, NLRP3 yeast inh, tim23-1 inh, TIM10 inh)
COc1ccc2[nH]c(C)c(CCNC(=S)Nc3cc(C)ccc3C)c2c1	none
O=C(Nc1ccccc1-c1ccccc1)C12CC3CC(CC(C3)C1)C2	TIM10 inh 50 | TIM10 conf 39
